Experimental findings from PubChem BioAssay AID1042 (National Center for Advancing Translational Sciences (NCATS), 2008) are described below.

Results filed as inconclusive are left out. Activity calls are given as the source filed them.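 The calls were made as follows: active = raised CDH13 expression over DMSO controls, judged by fold change in triplicate runs, no set cutoff; inconclusive = doubtful CDH13 rise, criteria not stated; inactive = no rise, falls in expression ignored.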

The experiment can be described thus: CDH13 Derepression/Induction Secondary Assay for qHTS Assay for Epigenetic Modulators. Particulars: H358 cells, CDH13 mRNA qPCR, 72 h; hits give high values. The text has this: NIH Molecular Libraries Screening Centers Network [MLSCN] NIH Chemical Genomics Center [NCGC] MLSCN Grant: 1 X01 MH079860-01 Assay Provider: Elisabeth D. Martinez, University of Texas SW Medical Center NCGC Assay Overview: This secondary assay characterizes selected actives identified in the qHTS of the Locus Derepression (LDR) assay (PubChem AID 597). The LDR assay detects the derepression of a GFP reporter that is stably integrated in a region of the genome of murine c127i mammary cells that is presumably silenced. Compounds that cause derepression of the locus to express GFP are identified by enumerating GFP positive cells using a laser-scanning microplate cytometer. Selected LDR actives were assayed for the induction of CDH13 gene expression, a gene silenced by methylation of its promoter. Treatment of cells with DNA methyltransferase inhibitors, like 5-azadeoxycytidine, or with HDAC inhibitors, like trichostatin A, induce CDH13 gene expression. Compounds active in this assay may modulate components involved in DNA methylation, histone acetylation or gene transcription.
NCGC Assay Protocol Summary Exponentially growing H358 non-small cell lung cancer cells were treated daily with fresh media containing the indicated concentrations of compounds for 72 hr. Cellular RNA was extracted, quantified, DNAse treated and reverse transcribed. The resulting cDNA was amplified in TaqMan real time quantitative PCR assays (Applied Biosystems) containing validated primers specific for CDH13 (Hs00169908.m1). Reactions were performed on an ABI Prism 7900HT, with an initial 2 min preincubation at 50 C, followed by 10 min at 95 C and then 40 cycles of 95 C for 15 seconds and 60 C for 1 min. GAPDH and 18S ribosomal RNA were used as references. Gene expression was measured by fold-induction over control DMSO-treated samples (36-37 average cycle time). Increases corresponded to at least 2-3 cycle time differences over DMSO controls, which were in the measurable range. Decreases in expression were considered insignificant as measurement of the DMSO samples were at the low limit of detection. Reactions were run in triplicate and error bars represent standard deviations. For further details, see R.L. Johnson, W. Huang, A. Jadhav, C.P. Austin, J. Inglese, E.D. Martinez, A Quantitative High-Throughput Screen Identifies Potential Epigenetic Modulators of Gene Expression, Analytical Biochemistry (2007), doi: 10.1016/j.ab.2007.12.028
As to `O=Nc1ccc(O)c2ncccc12`, the fold change was 85 (active). For `CCN1CSC(=S)N(CC)C1` the value was 1 (inactive); for `Nc1ncn([C@H]2C[C@H](O)[C@@H](CO)O2)c(=O)n1`, 9 (active).

For the molecule `CC(C)C(=O)NC(c1ccco1)c1ccc2cccnc2c1O` (stereo not given), the fold change is 12 (active). As for `CN1CCN(Cc2cc(Cl)c3cccnc3c2O)CC1`, the figure is 10 (active); as for `CC(C)C(=O)NC(c1ccco1)c1cc([N+](=O)[O-])c2cccnc2c1O` (stereo not given), 9 (active); as for `CC(/C=C/C(=O)NO)=C\[C@@H](C)C(=O)c1ccc(N(C)C)cc1`, 256 (active). Turning to `O=C(CSc1cccc2cccnc12)N1CCCC1`, the fold change is 1 (inactive). Take `CN(C)C(=O)CSc1cccc2cccnc12`: the fold change is 1 (inactive). `O=C(CSc1cccc2cccnc12)NCc1ccccc1`: the fold change is 2 (inactive).
